The panel holds about 83,000 compounds, 20% with a hit somewhere; the sample as a whole holds those more often.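 Single-dose data. Exposure time 48 hours. Values below 10 considered active.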 Unmarked numbers belong to inactive results. Active and inactive are the calls of the source.

Among the test systems are NCI-H23 lung; NCI-H226 lung; NCI-H322M lung; HOP-62 NSCLC; NCI-H460 lung; HOP-92 NSCLC; NCI-H522 lung; A549/ATCC NSCLC; 786-0 renal; COLO 205 colon; DU-145 prostate; K-562 leukemia; MALME-3M melanoma; MDA-MB-231 breast; RXF 393 renal; SF-268 CNS; SF-295 CNS; SF-539 CNS; UACC-257 melanoma; M14 melanoma.
Common to all, as to experiment: NCI-60 one-dose screen, 48 h (100 = growth as untreated, 0 = no growth, -100 = all killed)
Holding throughout (conditions): 10 µM unless noted

On to `Oc1cc2ccccc2c(-c2c(O)c(O)cc3ccccc23)c1O`, for which the growth with NCI-H23 lung is 41.5%; in the experiment on NCI-H226 lung it was 39.6%; in the experiment on NCI-H322M lung it was 47.9%; with HOP-62 NSCLC, 42.3%; in the experiment with NCI-H460 lung it was 9.65% (active); in the experiment with HOP-92 NSCLC, -22.5% (active). The growth is 1.24% (active) in the experiment with NCI-H522 lung; 36.1% with A549/ATCC NSCLC; 50% with 786-0 renal; 58.1% in the experiment on COLO 205 colon; 47.3% with DU-145 prostate; 43.8% in the experiment on K-562 leukemia. Further, the growth with MALME-3M melanoma is 75.4%; in the experiment with MDA-MB-231 breast, 75.1%; in the experiment with RXF 393 renal, 72.7%; in the experiment with SF-268 CNS, 37.9%; with SF-295 CNS, -48% (active); with SF-539 CNS, 21.4%. Moreover, the values for the growth in the experiment on UACC-257 melanoma and with M14 melanoma were 56.1% and 25%, respectively.

As for `C/C(=N\Nc1ccc([N+](=O)[O-])cc1[N+](=O)[O-])c1ccc(Br)cc1`, the growth with NCI-H23 lung was 103%; in the experiment with NCI-H226 lung it was 96.6%; in the experiment with NCI-H322M lung, 106%; in the experiment on HOP-62 NSCLC, 108%; in the experiment on NCI-H460 lung, 99.2%; with HOP-92 NSCLC, 94.5%. Also, the growth is 85.5% in the experiment with NCI-H522 lung; 84.8% with A549/ATCC NSCLC; 99.4% in the experiment with 786-0 renal; 104% in the experiment with COLO 205 colon; 103% in the experiment with DU-145 prostate; 98.7% with K-562 leukemia. Besides, the growth in the experiment with MALME-3M melanoma is 107%; with MDA-MB-231 breast it was 91.5%; with RXF 393 renal it was 106%; in the experiment on SF-268 CNS, 97.2%; with SF-295 CNS, 94.4%; in the experiment on SF-539 CNS it was 106%. Moreover, the growth in the experiment on UACC-257 melanoma is 87.9%; in the experiment with M14 melanoma, 106%.

Consider `c1ccc2c(NCCCN3CCN(CCCNc4c5ccccc5nc5ccccc45)CC3)c3ccccc3nc2c1`, for which the growth is -86.2% [100 µM] (active) in the experiment with NCI-H23 lung; -26.2% [100 µM] (active) in the experiment on NCI-H226 lung; -33.2% [100 µM] (active) with NCI-H322M lung; -32.5% [100 µM] (active) with HOP-62 NSCLC; -19.5% [100 µM] (active) in the experiment with NCI-H460 lung; -26.4% [100 µM] (active) in the experiment with HOP-92 NSCLC. Besides, the growth in the experiment with NCI-H522 lung was -72.1% [100 µM] (active); in the experiment on A549/ATCC NSCLC, -24.8% [100 µM] (active); in the experiment with 786-0 renal, -28.5% [100 µM] (active); with COLO 205 colon, -52.6% [100 µM] (active); in the experiment on DU-145 prostate, -63.4% [100 µM] (active); with K-562 leukemia, -10.1% [100 µM] (active). Besides, the growth in the experiment with MALME-3M melanoma is -69.7% [100 µM] (active); in the experiment with MDA-MB-231 breast it was -40.3% [100 µM] (active); in the experiment on RXF 393 renal, -90.3% [100 µM] (active); with SF-268 CNS, -34.9% [100 µM] (active); in the experiment on SF-295 CNS it was -48.1% [100 µM] (active); in the experiment with SF-539 CNS it was -79.2% [100 µM] (active). For the same compound, the growth is -36.4% [100 µM] (active) with UACC-257 melanoma and -81% [100 µM] (active) in the experiment with M14 melanoma.

For `NNC(=O)c1ccccc1N`, the growth is 101% in the experiment with NCI-H23 lung; 114% with NCI-H226 lung; 118% in the experiment with NCI-H322M lung; 90.6% with HOP-62 NSCLC; 118% in the experiment on NCI-H460 lung; 86.4% with HOP-92 NSCLC. Besides, the growth is 130% in the experiment with NCI-H522 lung; 120% in the experiment on A549/ATCC NSCLC; 96.9% with 786-0 renal; 133% with COLO 205 colon; 120% in the experiment with DU-145 prostate; 118% in the experiment with K-562 leukemia. The growth was 110% with MALME-3M melanoma; 113% in the experiment with MDA-MB-231 breast; 40.6% in the experiment with RXF 393 renal; 114% in the experiment on SF-268 CNS; 110% with SF-295 CNS; 112% in the experiment on SF-539 CNS. Also, the growth with UACC-257 melanoma was 93.9%; in the experiment on M14 melanoma it was 106%.

As for `C=CCC(OC(C)=O)c1ccc(OC)c(OC)c1` (stereo not given), the growth in the experiment with NCI-H23 lung was 109%; with NCI-H226 lung it was 119%; with NCI-H322M lung, 105%; in the experiment with HOP-62 NSCLC it was 110%; in the experiment with NCI-H460 lung it was 106%; in the experiment with HOP-92 NSCLC, 108%. The growth in the experiment with NCI-H522 lung is 92.1%; with A549/ATCC NSCLC it was 104%; in the experiment on 786-0 renal, 115%; with COLO 205 colon, 113%; in the experiment with DU-145 prostate, 121%; in the experiment with K-562 leukemia, 116%. In addition, the growth was 124% in the experiment with MALME-3M melanoma; 128% in the experiment on MDA-MB-231 breast; 124% in the experiment on RXF 393 renal; 97.8% in the experiment with SF-268 CNS; 101% with SF-295 CNS; 108% in the experiment on SF-539 CNS. In addition, the figures for the growth in the experiment on UACC-257 melanoma and in the experiment with M14 melanoma were 103% and 108%, respectively.

Turning to `CCC12OC(COc3ccccc3)CN1CCN2c1ccccc1` (stereo not given), the growth with NCI-H23 lung was 98.2% [100 µM]; in the experiment with NCI-H226 lung, 93.8% [100 µM]; in the experiment on NCI-H322M lung, 93.3% [100 µM]; in the experiment on HOP-62 NSCLC, 98.9% [100 µM]; with NCI-H460 lung, 106% [100 µM]; with HOP-92 NSCLC, 96.9% [100 µM]. The growth was 87.6% [100 µM] in the experiment with NCI-H522 lung; 94.1% [100 µM] with A549/ATCC NSCLC; 96.6% [100 µM] in the experiment with 786-0 renal; 118% [100 µM] in the experiment with COLO 205 colon; 106% [100 µM] in the experiment on DU-145 prostate; 93.1% [100 µM] with K-562 leukemia. The growth was 98.4% [100 µM] in the experiment with MALME-3M melanoma; 88.8% [100 µM] with MDA-MB-231 breast; 99.9% [100 µM] with RXF 393 renal; 92.2% [100 µM] in the experiment on SF-268 CNS; 105% [100 µM] in the experiment on SF-295 CNS; 95.9% [100 µM] in the experiment with SF-539 CNS. For the same compound, the growth was 95.8% [100 µM] in the experiment on UACC-257 melanoma and 103% [100 µM] with M14 melanoma.

Consider `CN(C)Cc1ccccn1`, for which the growth was 101% in the experiment with NCI-H23 lung; 108% in the experiment with NCI-H226 lung; 96.3% with NCI-H322M lung; 104% in the experiment with HOP-62 NSCLC; 109% with NCI-H460 lung; 114% with HOP-92 NSCLC. The growth in the experiment on NCI-H522 lung is 91.9%; with A549/ATCC NSCLC it was 93.1%; in the experiment on 786-0 renal it was 97%; in the experiment on COLO 205 colon, 117%; in the experiment with DU-145 prostate it was 120%; with K-562 leukemia, 107%. Moreover, the growth with MALME-3M melanoma is 98.7%; in the experiment with MDA-MB-231 breast it was 98.8%; in the experiment on RXF 393 renal it was 99.5%; with SF-268 CNS, 111%; in the experiment with SF-295 CNS it was 101%; in the experiment with SF-539 CNS it was 92.1%. In addition, the growth in the experiment on UACC-257 melanoma was 99%; in the experiment on M14 melanoma, 97.9%.

`O=C(Nc1cccc(Cl)c1)c1ccc(Cl)cc1Cl`: the growth with NCI-H23 lung is 99.4%; with NCI-H226 lung it was 94.7%; with NCI-H322M lung it was 103%; with HOP-62 NSCLC, 92.3%; in the experiment with NCI-H460 lung, 95.1%; in the experiment on HOP-92 NSCLC, 95.7%. The growth with NCI-H522 lung is 78.1%; in the experiment on A549/ATCC NSCLC it was 81.1%; with 786-0 renal, 88.4%; in the experiment on COLO 205 colon it was 101%; with DU-145 prostate, 99.3%; in the experiment on K-562 leukemia, 90.9%. The growth is 96.6% with MALME-3M melanoma; 97.9% with MDA-MB-231 breast; 110% with RXF 393 renal; 96.2% in the experiment with SF-268 CNS; 94.6% with SF-295 CNS; 103% in the experiment on SF-539 CNS. Besides, the growth is 99.7% with UACC-257 melanoma and 93.7% in the experiment on M14 melanoma.
